Source: PubChem BioAssay (Tox21)
“And” between values parts separate entries of the source, which are not always exact repeats. Equal values may be shown once. Results filed as inconclusive are left out. A call without a number means that no potency is given here. The source made the active and inactive calls. Unless noted, calls follow the shape of the dose curve; as a rule, active = well fitted curve in the direction sought with a large enough effect in the repeat runs; inconclusive = weak or mixed curves; inactive = no such curve, though single readings can be large; an effect the other way counts as inactive or inconclusive.

Columns and labels:
[1] = biological target: Acetylcholinesterase (Homo sapiens) (UniProt P22303); experiment: Acetylcholinesterase (AChE) small molecule antagonists: enzyme-based qHTS assay (AID 1347397; calls by dose curve; also: nearly all actives have a fitted effect of over 55% in size; also: potency is read from the fitted curve at half-maximal effect); settings: Potency: AChE enzyme activity inhibition; outcome: AChE enzyme activity inhibition
Sequence of Acetylcholinesterase (Homo sapiens) (P22303 whole entry, looked up): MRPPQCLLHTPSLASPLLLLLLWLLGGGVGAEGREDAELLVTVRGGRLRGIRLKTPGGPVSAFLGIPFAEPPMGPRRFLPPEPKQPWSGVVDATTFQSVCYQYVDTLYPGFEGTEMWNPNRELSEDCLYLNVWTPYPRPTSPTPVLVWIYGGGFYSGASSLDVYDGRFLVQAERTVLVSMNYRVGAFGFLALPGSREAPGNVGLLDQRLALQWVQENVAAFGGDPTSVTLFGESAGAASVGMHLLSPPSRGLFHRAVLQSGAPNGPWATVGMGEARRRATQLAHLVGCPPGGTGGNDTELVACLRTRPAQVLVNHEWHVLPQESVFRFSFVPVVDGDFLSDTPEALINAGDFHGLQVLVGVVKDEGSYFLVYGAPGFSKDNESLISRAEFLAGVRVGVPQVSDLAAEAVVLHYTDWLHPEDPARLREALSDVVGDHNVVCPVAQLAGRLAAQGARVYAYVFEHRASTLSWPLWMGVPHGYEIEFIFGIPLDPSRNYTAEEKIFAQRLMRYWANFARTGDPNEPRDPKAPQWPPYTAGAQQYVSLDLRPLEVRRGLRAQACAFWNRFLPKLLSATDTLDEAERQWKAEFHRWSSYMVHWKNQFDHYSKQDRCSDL
Method in brief: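 In this quantitative HTS, compounds from the Tox21 10K collection were preincubated 30 min at ambient temperature with recombinant human AChE dispensed at 50 mU/mL. Hydrolysis of acetylthiocholine was then followed for 10 min by DTNB colour development.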

[2] = biological target: Acetylcholinesterase (Homo sapiens) (UniProt P22303); experiment: Acetylcholinesterase (AChE) small molecule antagonists: fluorescence cell-based qHTS assay (AID 1347398; calls by dose curve; also: nearly all actives have a fitted effect of over 50% in size; also: potency is read from the fitted curve at half-maximal effect); settings: Potency: AChE activity; outcome: AChE activity
Method in brief: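 Cells (SH-SY5Y) attached overnight, were dosed with compound or DMSO vehicle for 30 min at 37 C, and then incubated 40 min at room temperature with acetylthiocholine and Thiolite Green; green fluorescence indexed AChE activity.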

[3] = biological target: Cytochrome P450 2D6 (Homo sapiens) (UniProt P10635); experiment: Cytochrome P450 Family 2 Subfamily D Member 6 (CYP2D6) small molecule antagonists: luciferase reporter qHTS assay (AID 1671196); also: nearly all actives have a fitted effect of over 50% in size; also: potency is read from the fitted curve at half-maximal effect
Sequence of Cytochrome P450 2D6 (Homo sapiens) (P10635 whole entry, looked up): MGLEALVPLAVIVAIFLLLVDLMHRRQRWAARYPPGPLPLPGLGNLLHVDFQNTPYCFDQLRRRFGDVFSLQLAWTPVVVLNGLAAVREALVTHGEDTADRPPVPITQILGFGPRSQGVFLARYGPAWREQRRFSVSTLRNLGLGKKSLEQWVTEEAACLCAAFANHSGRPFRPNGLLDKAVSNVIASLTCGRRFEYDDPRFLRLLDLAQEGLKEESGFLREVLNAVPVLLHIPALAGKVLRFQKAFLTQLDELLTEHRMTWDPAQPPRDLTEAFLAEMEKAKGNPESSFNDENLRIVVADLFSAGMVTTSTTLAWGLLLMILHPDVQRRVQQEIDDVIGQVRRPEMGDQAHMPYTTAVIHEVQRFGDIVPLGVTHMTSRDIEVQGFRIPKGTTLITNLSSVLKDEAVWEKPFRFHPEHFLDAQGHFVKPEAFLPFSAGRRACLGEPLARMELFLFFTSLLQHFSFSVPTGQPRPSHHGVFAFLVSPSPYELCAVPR
Method in brief: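 CYP2D6 activity was followed as luminescence from its luciferin product after a 1 h NADPH-driven reaction at room temperature. Enzyme-substrate mix and compound were pre-incubated for 10 min, and the signal was read 20 min after adding detection reagent.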

[4] = biological target: Cytochrome P450 2C19 (Homo sapiens) (UniProt P33261); experiment: Cytochrome P450 Family 2 Subfamily C Member 19 (CYP2C19) small molecule antagonists: luciferase reporter qHTS assay (AID 1671197); also: nearly all actives have a fitted effect of over 65% in size; also: potency is read from the fitted curve at half-maximal effect
Sequence of Cytochrome P450 2C19 (Homo sapiens) (P33261 whole entry, looked up): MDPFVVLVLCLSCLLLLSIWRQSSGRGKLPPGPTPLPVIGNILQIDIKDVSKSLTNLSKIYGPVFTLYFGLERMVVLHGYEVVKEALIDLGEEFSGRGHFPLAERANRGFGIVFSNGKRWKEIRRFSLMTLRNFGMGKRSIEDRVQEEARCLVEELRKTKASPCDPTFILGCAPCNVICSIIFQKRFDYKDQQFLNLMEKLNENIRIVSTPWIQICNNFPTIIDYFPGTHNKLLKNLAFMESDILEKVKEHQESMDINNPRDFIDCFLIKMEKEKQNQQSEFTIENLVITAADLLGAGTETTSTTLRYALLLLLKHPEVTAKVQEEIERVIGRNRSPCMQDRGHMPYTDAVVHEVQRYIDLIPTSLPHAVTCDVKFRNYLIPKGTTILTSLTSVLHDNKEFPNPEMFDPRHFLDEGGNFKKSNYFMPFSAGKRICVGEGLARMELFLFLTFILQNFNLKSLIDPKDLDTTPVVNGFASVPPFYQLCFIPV
Method in brief: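 Enzyme-substrate mix with proluciferin substrate (P450-Glo CYP2C19 system) preincubated with compounds 10 min at room temperature; NADPH regeneration solution added, 37C for 1 h; detection reagent stops reaction, luminescence read after 20 min. Ketoconazole positive control.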

[5] = biological target: Cytochrome P450 1A2 (Homo sapiens) (UniProt P05177); experiment: Cytochrome P450 Family 1 Subfamily A Member 2 (CYP1A2) small molecule antagonists: luciferase reporter qHTS assay (AID 1671199); also: nearly all actives have a fitted effect of over 50% in size; also: potency is read from the fitted curve at half-maximal effect
Sequence of Cytochrome P450 1A2 (Homo sapiens) (P05177 whole entry, looked up): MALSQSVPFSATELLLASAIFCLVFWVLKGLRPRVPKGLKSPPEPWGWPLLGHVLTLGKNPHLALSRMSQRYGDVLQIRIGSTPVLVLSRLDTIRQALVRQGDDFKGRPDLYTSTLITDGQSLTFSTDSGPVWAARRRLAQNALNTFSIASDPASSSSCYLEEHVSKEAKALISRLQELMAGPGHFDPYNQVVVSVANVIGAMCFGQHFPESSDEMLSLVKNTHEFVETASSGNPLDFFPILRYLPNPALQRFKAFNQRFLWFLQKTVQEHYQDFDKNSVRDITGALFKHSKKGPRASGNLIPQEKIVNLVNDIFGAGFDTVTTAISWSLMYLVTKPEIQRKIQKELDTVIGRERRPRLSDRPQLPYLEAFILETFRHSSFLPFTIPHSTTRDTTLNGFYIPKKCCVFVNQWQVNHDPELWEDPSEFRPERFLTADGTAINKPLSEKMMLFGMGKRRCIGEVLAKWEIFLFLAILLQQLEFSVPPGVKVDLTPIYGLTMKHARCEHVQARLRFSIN
Method in brief: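 Luminescence from luciferin formed by CYP1A2 from a proluciferin substrate, read 20 min after detection reagent. Compound was pre-incubated 10 min with enzyme-substrate, and reaction started with NADPH regeneration solution for 1 h at room temperature; furafylline control.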

[6] = biological target: Voltage-gated inwardly rectifying potassium channel KCNH2 (Homo sapiens) (UniProt Q12809); experiment: Human Ether-a-go-go-Related Gene (hERG) channel small molecule antagonists: fluorescence cell-based qHTS assay (AID 1671200); also: nearly all actives have a fitted effect of over 50% in size; also: potency is read from the fitted curve at half-maximal effect
Sequence of Voltage-gated inwardly rectifying potassium channel KCNH2 (Homo sapiens) (Q12809 whole entry, looked up): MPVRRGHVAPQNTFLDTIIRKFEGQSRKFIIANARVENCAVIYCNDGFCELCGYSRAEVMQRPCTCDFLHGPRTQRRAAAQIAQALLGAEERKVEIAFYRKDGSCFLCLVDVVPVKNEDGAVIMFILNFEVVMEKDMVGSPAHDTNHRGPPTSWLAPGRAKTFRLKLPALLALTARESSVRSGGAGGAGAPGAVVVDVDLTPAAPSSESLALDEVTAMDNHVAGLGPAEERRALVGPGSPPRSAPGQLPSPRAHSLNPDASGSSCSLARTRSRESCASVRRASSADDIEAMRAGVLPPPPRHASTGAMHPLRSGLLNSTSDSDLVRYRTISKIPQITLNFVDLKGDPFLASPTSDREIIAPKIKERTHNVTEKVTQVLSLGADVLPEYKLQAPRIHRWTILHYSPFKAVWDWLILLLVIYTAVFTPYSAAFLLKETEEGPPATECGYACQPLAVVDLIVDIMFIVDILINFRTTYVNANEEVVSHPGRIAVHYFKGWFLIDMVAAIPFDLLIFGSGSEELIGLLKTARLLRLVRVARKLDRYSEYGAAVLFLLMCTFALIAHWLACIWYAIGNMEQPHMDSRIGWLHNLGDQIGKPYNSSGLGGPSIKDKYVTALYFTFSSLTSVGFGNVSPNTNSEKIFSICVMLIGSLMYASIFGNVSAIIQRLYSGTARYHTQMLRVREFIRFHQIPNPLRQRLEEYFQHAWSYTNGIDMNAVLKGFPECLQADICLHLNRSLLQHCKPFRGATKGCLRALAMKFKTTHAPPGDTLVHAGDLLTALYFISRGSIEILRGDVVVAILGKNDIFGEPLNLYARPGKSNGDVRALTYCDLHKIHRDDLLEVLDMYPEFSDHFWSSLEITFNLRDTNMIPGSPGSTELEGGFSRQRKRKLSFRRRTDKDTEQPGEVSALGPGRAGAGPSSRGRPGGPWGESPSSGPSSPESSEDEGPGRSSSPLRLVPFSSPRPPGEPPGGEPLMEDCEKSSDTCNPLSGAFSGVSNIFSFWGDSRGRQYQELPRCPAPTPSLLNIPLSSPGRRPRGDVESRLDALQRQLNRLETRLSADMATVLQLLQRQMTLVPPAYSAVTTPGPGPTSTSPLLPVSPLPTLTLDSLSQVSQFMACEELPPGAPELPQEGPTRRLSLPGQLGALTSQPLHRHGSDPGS
Method in brief: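 Quantitative HTS in hERG-U2OS cells: thallium entry through the channel reports activity, read as continuous 480/540 nm fluorescence over 2 min after stimulus addition.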

[7] = biological target: Cytochrome P450 3A4 (Homo sapiens) (UniProt P08684); experiment: Cytochrome P450 Family 3 Subfamily A Member 4 (CYP3A4) small molecule antagonists: luciferase reporter qHTS assay (AID 1671201)
Sequence of Cytochrome P450 3A4 (Homo sapiens) (P08684 whole entry, looked up): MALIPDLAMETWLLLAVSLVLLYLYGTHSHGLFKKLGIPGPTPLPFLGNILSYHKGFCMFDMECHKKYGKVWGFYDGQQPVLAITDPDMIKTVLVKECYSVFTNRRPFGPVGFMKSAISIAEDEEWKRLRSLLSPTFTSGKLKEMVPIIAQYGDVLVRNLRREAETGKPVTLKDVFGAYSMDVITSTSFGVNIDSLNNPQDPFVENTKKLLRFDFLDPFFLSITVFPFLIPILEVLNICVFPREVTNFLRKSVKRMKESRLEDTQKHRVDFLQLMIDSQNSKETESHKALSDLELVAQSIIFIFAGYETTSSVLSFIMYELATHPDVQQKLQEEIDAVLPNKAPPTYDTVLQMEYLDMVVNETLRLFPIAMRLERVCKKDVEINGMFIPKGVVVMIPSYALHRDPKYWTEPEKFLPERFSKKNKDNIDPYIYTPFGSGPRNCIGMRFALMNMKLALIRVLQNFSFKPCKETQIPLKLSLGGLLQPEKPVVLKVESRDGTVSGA
Method in brief: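 Inhibition of CYP3A4 is measured as loss of light: the enzyme converts a proluciferin substrate to luciferin, detected luminescently. Reaction ran 1 h at room temperature with NADPH regeneration after a 10 min compound preincubation.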

[8] = biological target: Cytochrome P450 2C9 (Homo sapiens) (UniProt P11712); experiment: Cytochrome P450 Family 2 Subfamily C Member 9 (CYP2C9) small molecule antagonists: luciferase reporter qHTS assay (AID 1671198); also: nearly all actives have a fitted effect of over 50% in size; also: potency is read from the fitted curve at half-maximal effect
Sequence of Cytochrome P450 2C9 (Homo sapiens) (P11712 whole entry, looked up): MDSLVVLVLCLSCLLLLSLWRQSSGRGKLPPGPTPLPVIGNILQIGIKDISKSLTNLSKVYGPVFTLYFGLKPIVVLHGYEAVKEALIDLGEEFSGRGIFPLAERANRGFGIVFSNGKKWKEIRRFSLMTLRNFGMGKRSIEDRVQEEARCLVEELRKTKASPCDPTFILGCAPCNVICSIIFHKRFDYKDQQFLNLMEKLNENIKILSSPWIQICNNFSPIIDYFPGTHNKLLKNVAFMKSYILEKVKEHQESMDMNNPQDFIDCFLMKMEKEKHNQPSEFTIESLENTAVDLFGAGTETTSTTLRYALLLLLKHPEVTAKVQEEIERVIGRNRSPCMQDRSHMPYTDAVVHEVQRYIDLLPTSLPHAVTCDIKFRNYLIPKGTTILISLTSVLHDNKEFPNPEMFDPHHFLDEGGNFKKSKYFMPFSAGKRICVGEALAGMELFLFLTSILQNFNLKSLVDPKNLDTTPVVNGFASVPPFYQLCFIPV
Method in brief: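 P450-Glo proluciferin substrate with CYP2C9 enzyme; 10 min RT preincubation, then NADPH regeneration 1 h at 37C; luciferin detection reagent 20 min RT, luminescence in relative luminescence units.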

[9] = biological target: Acetylcholinesterase (Homo sapiens) (UniProt P22303); experiment: Acetylcholinesterase (AChE) small molecule antagonists: enzyme-based qHTS assay with human liver microsomes (AID 1347399; calls by dose curve; also: nearly all actives have a fitted effect of over 60% in size); settings: Potency: qHTS inhibition; outcome: qHTS inhibition
Method in brief: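 Recombinant human AChE (50 mU/mL in the enzyme mix) and human liver microsomes (0.25 mg/mL final) were preincubated with compound and NADPH (0.25 mg/mL final) for 30 min at 37 C. Acetylthiocholine/DTNB was then added; thiocholine was read colorimetrically after 10 min at room temperature.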

Question: Which Potency [1] does the source give for `CNC(=O)Oc1ccccc1C(C)C` here?
Answer: 7.96 µM (active)

Question: And the Potency [2]?
Answer: 4.48 µM (active)

Question: And the Potency [3]?
Answer: inactive

Question: What about the Potency [4] of the same molecule?
Answer: 39.9 µM (active)

Question: What about the Potency [5] of the same molecule?
Answer: 35.6 µM (active)

Question: What about the Potency [6] of the same molecule?
Answer: inactive

Question: Which Potency [1] does the source give for `CC(=NC#N)N(C)Cc1ccc(Cl)nc1` here?
Answer: inactive

Question: And the Potency [2]?
Answer: inactive

Question: And the Potency [3]?
Answer: inactive

Question: And the Potency [5]?
Answer: inactive

Question: And the Potency [6]?
Answer: inactive

Question: How did the Potency [1] turn out when `O=CCCl` was run?
Answer: inactive

Question: What about the Potency [2] of the same molecule?
Answer: inactive

Question: And the Potency [3]?
Answer: inactive

Question: What about the Potency [4] of the same molecule?
Answer: inactive

Question: And the Potency [5]?
Answer: inactive

Question: What about the Potency [6] of the same molecule?
Answer: inactive

Question: And the Potency [7]?
Answer: inactive

Question: For `NC(=O)OCCCc1ccccc1`, which Potency [1] is on record?
Answer: inactive

Question: And the Potency [2]?
Answer: inactive

Question: And the Potency [3]?
Answer: inactive

Question: What about the Potency [8] of the same molecule?
Answer: inactive

Question: And the Potency [5]?
Answer: 21.9 µM (active)

Question: What about the Potency [6] of the same molecule?
Answer: inactive

Question: What about the Potency [7] of the same molecule?
Answer: inactive

Question: For `C=C(Cl)CSC(=S)N(CC)CC`, which Potency [1] is on record?
Answer: inactive

Question: What about the Potency [2] of the same molecule?
Answer: inactive

Question: What about the Potency [3] of the same molecule?
Answer: inactive

Question: What about the Potency [4] of the same molecule?
Answer: 34.7 µM (active)

Question: And the Potency [8]?
Answer: 38.9 µM (active)

Question: What about the Potency [5] of the same molecule?
Answer: 9.77 µM (active)

Question: What about the Potency [6] of the same molecule?
Answer: 53.5 µM (active)

Question: What does the source list for `COc1cccc(C=O)c1`?
Answer: Potency [1]: inactive; Potency [2]: inactive; Potency [3]: inactive; Potency [8]: inactive; Potency [5]: 39.9 µM (active); Potency [6]: inactive; Potency [7]: inactive

Question: For `Oc1ccc(Cc2ccc(O)cc2)cc1`, which Potency [1] is on record?
Answer: inactive

Question: What about the Potency [2] of the same molecule?
Answer: inactive

Question: What about the Potency [9] of the same molecule?
Answer: inactive

Question: What about the Potency [7] of the same molecule?
Answer: inactive

Question: `O=S1(=O)OCCO1` was tested. Which Potency [1] did it give?
Answer: inactive

Question: And the Potency [2]?
Answer: inactive

Question: And the Potency [3]?
Answer: inactive

Question: And the Potency [8]?
Answer: inactive

Question: And the Potency [6]?
Answer: inactive

Question: What about the Potency [7] of the same molecule?
Answer: inactive

Question: For `Cl/C=C/CCl`, which Potency [1] is on record?
Answer: inactive

Question: What about the Potency [2] of the same molecule?
Answer: inactive

Question: What about the Potency [4] of the same molecule?
Answer: inactive

Question: What about the Potency [8] of the same molecule?
Answer: inactive

Question: What about the Potency [6] of the same molecule?
Answer: inactive

Question: What about the Potency [7] of the same molecule?
Answer: inactive

Question: Which Potency [1] does the source give for `O=C(Cl)c1ccccc1` here?
Answer: inactive

Question: And the Potency [2]?
Answer: inactive

Question: And the Potency [3]?
Answer: inactive

Question: And the Potency [4]?
Answer: 41.1 µM (active)

Question: And the Potency [5]?
Answer: inactive

Question: For `CC(C)N(Cc1ccccc1)C(=O)C(C)(C)C`, which Potency [1] is on record?
Answer: inactive

Question: And the Potency [2]?
Answer: inactive

Question: And the Potency [3]?
Answer: inactive

Question: What about the Potency [4] of the same molecule?
Answer: 20 µM (active)

Question: And the Potency [7]?
Answer: inactive

Question: Which Potency [1] does the source give for `CCC1(CC)C(=O)C=CNC1=O` here?
Answer: inactive

Question: And the Potency [2]?
Answer: inactive

Question: What about the Potency [9] of the same molecule?
Answer: inactive

Question: And the Potency [5]?
Answer: 15.5 µM (active)

Question: What about the Potency [7] of the same molecule?
Answer: inactive

Question: `O=C(NC(=O)c1c(F)cccc1F)Nc1cc(Cl)c(F)c(Cl)c1F` was tested. Which Potency [1] did it give?
Answer: inactive

Question: And the Potency [2]?
Answer: inactive

Question: And the Potency [3]?
Answer: inactive

Question: What about the Potency [4] of the same molecule?
Answer: 69.2 µM (active)

Question: What about the Potency [5] of the same molecule?
Answer: 30.9 µM (active)

Question: What about the Potency [7] of the same molecule?
Answer: inactive

Question: `O=P(O)(O)c1ccccc1` was tested. Which Potency [1] did it give?
Answer: inactive

Question: What about the Potency [2] of the same molecule?
Answer: inactive

Question: What about the Potency [9] of the same molecule?
Answer: inactive

Question: And the Potency [8]?
Answer: inactive

Question: What about the Potency [5] of the same molecule?
Answer: inactive

Question: What about the Potency [6] of the same molecule?
Answer: inactive

Question: What about the Potency [7] of the same molecule?
Answer: inactive

Question: What does the source list for `C=C1C[C@@H]2[C@H](CC[C@]3(C)C(=O)CC[C@@H]23)[C@@]2(C)C=CC(=O)C=C12`?
Answer: Potency [1]: inactive; Potency [2]: inactive; Potency [9]: inactive; Potency [5]: inactive; Potency [6]: inactive

Question: `O=c1[nH]c2ccccc2o1` was tested. Which Potency [1] did it give?
Answer: inactive

Question: What about the Potency [2] of the same molecule?
Answer: inactive

Question: What about the Potency [9] of the same molecule?
Answer: inactive

Question: What about the Potency [8] of the same molecule?
Answer: inactive

Question: What about the Potency [6] of the same molecule?
Answer: inactive

Question: What about the Potency [7] of the same molecule?
Answer: inactive

Question: With `C/C(=N\NC(=O)Nc1cc(F)cc(F)c1)c1ncccc1C(=O)O` as the molecule, how does the Potency [1] read?
Answer: inactive

Question: And the Potency [2]?
Answer: inactive

Question: What about the Potency [3] of the same molecule?
Answer: inactive

Question: What about the Potency [8] of the same molecule?
Answer: 10 µM (active) and 12.6 µM (active)

Question: For `CCN[C@@H](C)Cc1cccc(C(F)(F)F)c1`, which Potency [1] is on record?
Answer: inactive

Question: What about the Potency [2] of the same molecule?
Answer: inactive

Question: What about the Potency [3] of the same molecule?
Answer: 2.45 µM (active)

Question: What about the Potency [4] of the same molecule?
Answer: inactive

Question: And the Potency [8]?
Answer: inactive

Question: What about the Potency [6] of the same molecule?
Answer: inactive

Question: And the Potency [7]?
Answer: inactive

Question: What does the source list for `CNC(=O)Oc1cc(C)c(N(C)C)c(C)c1`?
Answer: Potency [1]: 2.25 µM (active); Potency [2]: 0.797 µM (active); Potency [4]: 79.7 µM (active); Potency [8]: inactive; Potency [5]: 10 µM (active); Potency [6]: inactive; Potency [7]: inactive

Question: Which Potency [1] does the source give for `CCOC(=O)c1ncn2c1CN(C)C(=O)c1c(I)cccc1-2` here?
Answer: inactive

Question: And the Potency [2]?
Answer: inactive

Question: What about the Potency [9] of the same molecule?
Answer: inactive

Question: And the Potency [5]?
Answer: inactive

Question: What about the Potency [6] of the same molecule?
Answer: inactive

Question: What about the Potency [7] of the same molecule?
Answer: inactive

Question: How did the Potency [1] turn out when `CCC(CC)(CNC(=O)CCCO)c1cccc(OC)c1` was run?
Answer: inactive

Question: And the Potency [2]?
Answer: inactive

Question: What about the Potency [5] of the same molecule?
Answer: inactive

Question: And the Potency [6]?
Answer: inactive

Question: Which results are given for `N[C@@H]1C[C@H]1c1ccccc1`?
Answer: outcome [1]: inactive; outcome [9]: inactive; Potency [3]: 27.5 µM (active); Potency [8]: 19.5 µM (active); Potency [6]: inactive
